Screening results from PubChem.
Tb PFK inh = qHTS Assay to Find Inhibitors of T. brucei phosphofructokinase | T. brucei PFK, ADP-Glo luminescence | Potency, µM (top dose mostly 57.5 µM), for inactives: at the highest dose activity, negative = inhibition, hits mostly inhibitors | 330,000 compounds, 0.17% hits | AID 485367, 2010;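 further: 0% = uninhibited 1x PFK enzyme wells and -100% = no-enzyme wells; nearly all actives have a fitted effect of over 60% in size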
Target sequence (O15648 whole entry, looked up): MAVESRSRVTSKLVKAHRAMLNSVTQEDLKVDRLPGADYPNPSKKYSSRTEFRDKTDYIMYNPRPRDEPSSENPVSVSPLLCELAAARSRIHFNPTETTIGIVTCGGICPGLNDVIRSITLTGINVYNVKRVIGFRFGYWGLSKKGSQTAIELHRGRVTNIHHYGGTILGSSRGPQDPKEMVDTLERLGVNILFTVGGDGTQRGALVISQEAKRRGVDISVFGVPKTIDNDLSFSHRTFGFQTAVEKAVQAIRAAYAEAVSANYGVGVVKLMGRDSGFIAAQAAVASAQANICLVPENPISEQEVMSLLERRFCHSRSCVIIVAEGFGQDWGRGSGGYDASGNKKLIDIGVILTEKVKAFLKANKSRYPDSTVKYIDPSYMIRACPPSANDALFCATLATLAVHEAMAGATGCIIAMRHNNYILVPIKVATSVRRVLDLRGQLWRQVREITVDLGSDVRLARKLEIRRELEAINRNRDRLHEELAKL
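In TEA buffer at pH 8.0 with 5 mM MgCl2, enzyme (1.25 nM) converted F6P (0.5 mM) and ATP (0.1 mM) for 45 min at room temperature. ADP product was read by luciferase luminescence.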
Tb PGK inh = qHTS Assay to Find Inhibitors of Phosphoglycerate Kinase | Potency, µM (series often up to 57.5 µM), inactives show top-dose activity change, negative = inhibition, most hits filed as inhibitors | 380,000 compounds, 0.043% hits | PGK/GAPDH coupled, Kinase-Glo luminescence, 60 min | AID 602233, 2012; further: on the % scale 0 is the no-effect control and ±100 the full control effect; nearly all actives have a fitted effect of over 60% in size
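Recombinant glycosomal PGK reaction used 1,3-bisphosphoglycerate generated in-well by GAPDH (100nM final) in 100mM TEA pH 7.6, 5mM MgCl2, 0.01% Tween-20. After 60 minutes at room temperature, ATP was read by Kinase-Glo Plus luminescence end-point.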
GLP-1R inv ag = qHTS of GLP-1 Receptor Inverse Agonists (Inhibition Mode); HEK293 GLP-1R CRE-luciferase, luminescence, 24 h; GLP-1R form is constitutively active; Potency, µM (series often up to 38.3 µM), without a hit: at the top dose activity change, negative = inhibition, actives largely listed as inhibitors; 410,000 compounds, 1.6% hits; further: on the % scale 0 is the no-effect control and ±100 the full control effect; nearly all actives have a fitted effect of over 55% in size
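Assay principle: reduced luminescence from a cAMP-responsive reporter in HEK293 cells co-expressing a constitutively active GLP-1R. Conditions: 24 hr compound incubation, 37 deg C, 5% CO2.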
GLP-1R agonist = qHTS of GLP-1 Receptor Agonists. Glucagon-like peptide 1 receptor (Homo sapiens), P43220. HEK293 GLP-1R CRE-luciferase, luminescence, 4-6 h; cells express a hypersensitive GLP-1R form. Potency, µM (highest dose often 45.6 µM), inactives show top-dose activation, hits mostly activators. 380,000 compounds, 0.007% hits. AID 624172, 2012; further: % of control where 0% means no effect
HEK293 tox = qHTS of GLP-1 Receptor Inverse Agonists: Cytotox Screen; 410,000 compounds, 0.13% hits; Potency, µM (top dose mostly 38.3 µM), inactives show at the highest dose activity change, negative = inhibition, actives largely listed as inhibitors; AID 624418, 2012; HEK293 cAMP-luciferase reporter cells, luminescence, 24 h;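 further: loss of luciferase light is scored as toxicity; on the % scale 0 is the no-effect control and ±100 the full control effect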
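Luminescence readout: signal drop marks cytotoxicity. Plated cells grew 12 h at 37 °C, 5% CO2, received 23 nL compound for 24 h, then got luciferase reagent, read after 12 min at RT.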
Pin1 inh = qHTS Assay to Find Inhibitors of Pin1 | 390,000 compounds, 0.009% hits | Potency, µM (doses to about 115 µM), for inactives: top-dose activity, negative = inhibition, most hits filed as inhibitors | Peptidyl-prolyl cis-trans isomerase NIMA-interacting 1 (Homo sapiens), Q13526 | AID 504891, 2011 | Pin1 FP peptide displacement, HiFluor488, 10 min; active means well fitted inhibition curve with a large enough effect in the polarisation, with a control signal flat, not every such curve was filed as active; inconclusive means small, poorly fitted or top-dose-only effect, or effect the other way, or a change in a side signal; inactive means no such curve, though single readings can be large or run the other way; the % refers to the polarisation; further: on the % scale 0 is the no-effect control and ±100 the full control effect
Target sequence (Q13526 whole entry, looked up): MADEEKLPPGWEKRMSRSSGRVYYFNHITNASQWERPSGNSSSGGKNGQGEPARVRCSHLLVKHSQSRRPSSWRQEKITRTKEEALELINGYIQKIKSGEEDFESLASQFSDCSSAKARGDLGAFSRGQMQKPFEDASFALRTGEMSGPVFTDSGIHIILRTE
* hit, by the source's call; i = inactive; ? = inconclusive; . = no result shown. This is a sample that favours compounds with a hit; in the whole collection about 1.8% have one here. Unless noted, the call rests on the fitted dose curve; in most records, active means well fitted curve in the direction sought with a large enough effect; inconclusive means small, poorly fitted or top-dose-only effect, or another doubt; inactive means no such curve, though single readings can be large; an effect the other way counts as inactive or inconclusive. Potency means the concentration at half of the fitted maximal effect.

SMILES	Tb PFK inh	Tb PGK inh	GLP-1R inv ag	GLP-1R agonist	HEK293 tox	Pin1 inh
CCOc1ccc(C2c3c(-c4ccc(C)cc4)n[nH]c3C(=O)N2c2ccc(Cl)cc2)cc1 (stereo not given)	.	-2%	10µM*	-9%	?	8%
CCc1ccc(NC(=S)NC(=O)c2c(-c3ccccc3Cl)noc2C)cc1	-3%	5%	10µM*	11%	-7%	?
Clc1ccc2c(c1)-c1ccccc1C1=NCCN12	.	8%	4µM*	-11%	?	.
COc1ccc(CC(=O)Nc2nc(-c3ccc(F)c(F)c3)cs2)cc1	-23%	-5%	11µM*	8%	-1%	9%
C/C(CCc1oc2ccc(Cl)cc2c1-c1ccc(C)o1)=N\O	0%	-5%	?	1%	-4%	9%
Cc1ccc2[nH]cc(C(c3ccccc3)c3ccc(Cl)s3)c2c1 (stereo not given)	.	-10%	10µM*	.	-17%	6%
C/C(=N/NC(=O)CNC(=O)CCc1ccccc1)c1ccc(Cl)cc1	0%	-2%	?	0%	?	1%
CCN(CC)c1ccc(/C=C(/C#N)c2nc3ccccc3[nH]2)c(OC(C)C)c1	1%	11%	1.8µM*	13%	-12%	?
CN(Cc1ccccc1)C(=O)c1cc(-c2cccc(Cl)c2)on1	.	-1%	-17%	.	9%	-2%
NC(=O)C1CCN(c2ncc(-c3cccc(N4CCCC4)c3)s2)CC1	.	.	.	.	.	6%
CCCCCC[n+]1c(-c2ccc(Cl)cc2Cl)csc1Nc1ccccc1	-1%	7%	10µM*	-2%	4%	3%
COc1ccc(CN(CCC#N)CCC2(c3ccccc3)CC(C)N(C)CC2C)cc1OC (stereo not given)	2%	6%	10µM*	3%	?	0%
CCC(c1nnnn1CCc1ccccc1)N(Cc1ccco1)Cc1cc2c(C)ccc(C)c2[nH]c1=O (stereo not given)	3%	-5%	11µM*	1%	-25%	9%
COCCNC(=S)N(CCc1c(C)[nH]c2ccc(Cl)cc12)Cc1cccs1	1%	-10%	2.5µM*	9%	?	0%
CCCCCCCCN1C(=O)[C@H](CC(=O)NCc2ccccc2)C[C@@]2(C(=O)OCC)CCCC=C12	.	.	?	-4%	-18%	.
CCCCCOC(=O)C1=C(C)Nc2nnnn2C1c1ccccc1Cl (stereo not given)	1%	i	10µM*	9%	-29%	?
CCN1CCN(c2cc(C)c3cc(NC(=S)NCc4cccs4)ccc3n2)CC1	-2%	i	?	17%	?	1%
CCc1ccc(-c2cc(C)no2)cc1S(=O)(=O)N1CCN(c2cccc(C)c2C)CC1	1%	6%	7.9µM*	2%	-10%	6%
Cc1ncc(COC(=O)C(C)C)c2cc(C(=O)Nc3ccccc3C(F)(F)F)c(=O)oc12	.	-7%	5%	.	-6%	0%
O=C(Nc1ccc(Cl)cc1)N1CCC(CO)(Cc2ccccc2)CC1	-4%	-2%	7.9µM*	10%	-15%	-2%
Cc1ccc(C(c2sc3nc(C)nn3c2O)N2CCN(CCO)CC2)cc1 (stereo not given)	10%	1%	9%	6%	-13%	-4%
COc1ccccc1N1CCN(S(=O)(=O)c2cc(-c3cc(C)no3)ccc2C(C)C)CC1	3%	-6%	1µM*	5%	-9%	10%
COc1cc2c(c(OC)c1OC)-c1c(cc3c(c1OC)OCO3)CC(C)C(C)(O)C2 (stereo not given)	.	.	.	-3%	.	.
OCCN(CCO)CC(O)COc1ccc(C23CC4CC(CC(C4)C2)C3)cc1 (stereo not given)	0%	0%	2.8µM*	?	?	0%
C/C(=N\NC(=O)c1cc(-c2cccs2)nc2ccccc12)c1ccccn1	1%	-2%	2.8µM*	7%	?	3%
SMILES	Tb PFK inh	Tb PGK inh	GLP-1R inv ag	GLP-1R agonist	HEK293 tox	Pin1 inh
CN1CCN(C(=O)c2ccc(CSc3ccc(Cl)cc3)cc2)CC1	0%	-1%	5.6µM*	-2%	20%	3%
Cc1ccc(F)c([C@H]2[C@H]3C=CC[C@@H](C)[C@@H]3C(=O)N2Cc2ccccc2)c1	1%	-4%	10µM*	-3%	6%	2%
COc1ccc(S(=O)(=O)c2nnn(-c3ccc(C(C)C)cc3)c2C)cc1	.	-11%	-8%	.	1%	-12%
CCCc1cc(C(=O)N2CCCC(Cc3cccc(Cl)c3)(C(=O)OCC)C2)n(C)n1 (stereo not given)	-2%	i	11µM*	6%	-10%	1%
CC(C)CC(=O)Nc1nc2c(s1)CC(C(C)(C)C)CC2 (stereo not given)	.	-2%	?	.	-9%	-5%
CC(=O)Nc1cccc(C(=O)N2CCN(S(=O)(=O)c3ccc(C4CCCCC4)cc3)CC2)c1	.	-15%	5µM*	10%	-16%	10%
O=C(NCCN1CCOCC1)c1ccc(/C=C2\Sc3ccccc3N(Cc3ccccc3F)C2=O)cc1	-10%	3%	?	-4%	23%	15%
CC(C)c1ccc(NC2CCCN(C(=O)c3ccsc3)C2)cc1 (stereo not given)	1%	0%	10µM*	-1%	21%	-10%
C[N+](C)(C)CCOP(=O)(O)OP(=O)([O-])OCC1OC(n2ccc(N)nc2=O)[C@H](O)[C@@H]1O (stereo not given in full)	.	.	.	-6%	.	.
COc1cccc(N2CCN(c3ncnc4c3[nH]c3ccc(F)cc34)CC2C)c1 (stereo not given)	-2%	-8%	?	-54%	3.2µM*	4%
CCOc1ccc(OCC)c(S(=O)(=O)NCCOC23CC4CC(CC(C4)C2)C3)c1	6%	-3%	4µM*	0%	-13%	12%
COc1cccc(O)c1CN1CCCC(C(=O)c2cccc(C(F)(F)F)c2)C1 (stereo not given)	-1%	i	13µM*	20%	?	4%
C=CCC[C@@H](Cc1ccc(F)cc1)C(=O)OC[C@H](Cc1c[nH]c2ccccc12)NC(=O)[C@H](CC=C)CC(=O)N(CCO)Cc1ccccc1	-14%	i	10µM*	-1%	?	1%
O=C(CCNS(=O)(=O)c1ccc(Cl)cc1)NCCc1ccccc1	.	i	-9%	6%	-2%	.
CCCNC(=O)C1(C)CCN(C(=O)c2cccnc2Oc2ccccc2)C1 (stereo not given)	.	.	18%	-5%	0%	.
